An excerpt weighted towards active compounds, which were near 9.3% of everything screened.
ELG1 genotox: genotoxicity induction in ELG1-luciferase HEK293T cells; HEK293T ELG1-luciferase reporter, luminescence, 16 h; Potency, µM (highest dose often 46 µM), for inactives: at the highest dose activity change, positive = activation, most hits filed as activators; AID 504466; 330,000 tested, 1.3% active; further: % of control where 0% means no effect; nearly all actives have a fitted effect of over 60% in size
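Cells (2,000/well) expressing the ELG1-luciferase fusion are dosed by pin tool and kept 16 hr at 37 °C, 5% CO2. Signal comes from ONE-Glo luciferase reagent after 30 min at room temperature.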
Rab9 prom act: activates the Rab9 promoter | Potency, µM (doses to about 9.22 µM), inactives show at the top dose activation, negative = inhibition, actives largely listed as activators | Huh7 Rab9 promoter-luciferase reporter, luminescence, 24 h | AID 485297 | 320,000 tested, 2.8% active; further: % of control where 0% means no effect; nearly all actives have a fitted effect of over 60% in size
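Using Huh7 cells stably transfected with Rab9 promoter–luciferase, compounds were incubated 24 h at 37 °C, 5% CO2; luciferase luminescence was read 10 min after reagent addition.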
SMN2 splice up: SMN2 splice variant enhancement | HEK293 SMN2-luciferase splicing reporter, luminescence, 30-36 h | Potency, µM (highest dose often 46.1 µM), without a hit: at the highest dose activity change, positive = activation, most hits filed as activators | 210,000 tested, 2.8% active; further: % of control where 0% means no effect; nearly all actives have a fitted effect of over 55% in size
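qHTS luciferase splicing reporter: luminescence rises when SMN2 exon 7 is included in transfected HEK293 cells. Compound exposure lasted 30-36 h at 37C, with 4.5 mM final sodium butyrate as control, followed by a ONE-Glo read.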
ELG1 repair inh: inhibitors of ELG1-dependent DNA repair in HEK293T cells; HEK293T ELG1-luciferase reporter, luminescence, 16 h; DNA damage induced by 5-fluorouridine; Potency, µM (top dose mostly 46.1 µM), inactives show at the top dose activity change, negative = inhibition, hits mostly inhibitors; 330,000 tested, 2.3% active; AID 504467; further: on the % scale 0 is the no-effect control and ±100 the full control effect; nearly all actives have a fitted effect of over 55% in size
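HEK293T cells expressing luciferase-tagged ELG1 (2,000/well) received 5-Fluorouridine plus compound or DMSO for 16 hr at 37 °C. Luciferase was read by ONE-Glo luminescence after 30 min at room temperature.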
FLuc modulator: inhibits or activates purified firefly luciferase, miR-21 counter-screen; purified FLuc, Km substrates, luminescence inhibition; Potency, µM (titrated, usually from 57.5 µM), for the others: at the highest dose activity change, negative = inhibition, hits mostly inhibitors; 360,000 tested, 6.9% active; P08659;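 further: plate controls were vehicle for no effect and reference inhibitor for full effect; nearly all actives have a fitted effect of over 55% in size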
Target sequence (P08659 whole entry, looked up): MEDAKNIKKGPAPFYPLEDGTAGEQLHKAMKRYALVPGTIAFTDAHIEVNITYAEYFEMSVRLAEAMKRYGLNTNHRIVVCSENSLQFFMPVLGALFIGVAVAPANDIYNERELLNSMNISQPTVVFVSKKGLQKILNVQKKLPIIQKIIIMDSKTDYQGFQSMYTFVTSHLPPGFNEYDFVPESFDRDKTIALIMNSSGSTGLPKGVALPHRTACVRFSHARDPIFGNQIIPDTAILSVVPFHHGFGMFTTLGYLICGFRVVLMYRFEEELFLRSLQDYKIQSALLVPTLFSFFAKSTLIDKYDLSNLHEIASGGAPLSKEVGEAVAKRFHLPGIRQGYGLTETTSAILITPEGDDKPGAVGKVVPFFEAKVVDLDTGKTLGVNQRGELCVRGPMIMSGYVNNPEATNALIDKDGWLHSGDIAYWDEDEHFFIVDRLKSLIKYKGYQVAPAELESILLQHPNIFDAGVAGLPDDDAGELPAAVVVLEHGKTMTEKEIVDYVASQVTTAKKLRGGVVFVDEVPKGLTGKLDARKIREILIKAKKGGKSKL
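Biochemical qHTS of compounds, final roughly 60 µM downward over six points, against 10 nM purified firefly luciferase using Km concentrations of substrates (10 uM D-luciferin, 10 uM ATP) in Tris acetate pH 7.5 buffer; luminescence output.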
NPC1 promoter act: NPC1 promoter activation; Potency, µM (doses to about 9.22 µM), for the others: at the highest dose activation, usual class: activators; Huh7 NPC1 promoter luciferase reporter, 24 h; 320,000 tested, 2.4% active; further: % of control where 0% means no effect; nearly all actives have a fitted effect of over 60% in size
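Stable NPC1-promoter luciferase Huh7 line; cpd (DMSO) 24 h, 37 °C, 5% CO2; Amplite luciferase reagent 10 min RT; luminescence readout. qHTS format.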
* = called active by the depositor; ? = inconclusive; . = not tested or not shown; [ ] = remark or other dose. The call rests on the fitted dose curve; in most records, active means well fitted curve in the direction sought with a large enough effect; inconclusive means small, poorly fitted or top-dose-only effect, or another doubt; inactive means no such curve, though single readings can be large; an effect the other way counts as inactive or inconclusive. Potency means the concentration at half of the fitted maximal effect.

SMILES	ELG1 genotox	Rab9 prom act	SMN2 splice up	ELG1 repair inh	FLuc modulator	NPC1 promoter act
CCCCOC(=O)n1c(=S)oc2cc(Cl)ccc21	1.1%	-5.7%	-11.4%	?	16.9µM*	0.1%
C[C@@H](C(=O)NCCF)[C@H]1C[C@]1(C)[C@H](NC(=O)OCc1ccccc1)c1ccccc1	.	.	-15.9%	.	.	.
CCOc1ncccc1C(=O)Nc1ccc(C(=O)Nc2ccc(OC)cc2)cc1	3.2%	-4.2%	.	?	3.1%	-5.4%
O=C(COC(=O)c1nc(Cl)ccc1Cl)c1ccc(Cl)s1	1.1%	-6.2%	1.5%	18.3%	?	5.4%
COc1ccc(/C=C/C2=NNC(=O)CC2)cc1	?	2.82µM*	15.8µM*	?	?	27.1%
COC(=O)c1sc2nc(C)cc(C)c2c1N	7.4%	16.5%	.	?	?	-0.2%
COC(=O)c1ccc(CNC(=O)c2cc3ccccc3oc2=O)cc1	3.4%	1.9%	20.9%	0.8%	-0.8%	-5.0%
CCOC(=O)C1CCCN(C(=O)c2cc(-c3ccncc3)nc3ccccc23)C1 (centres undefined)	-3.4%	-4.4%	.	0.5%	-6.8%	-1.7%
CN1CCN(c2ccc(NC(=O)c3ccc(Br)o3)cc2)CC1	16.4µM*	?	.	?	12µM*	1.58µM*
O=c1[nH]c(SCc2nc3ccccc3c(=O)n2-c2ccccc2C(F)(F)F)nc2ccccc12	-2.2%	-7.1%	-4.9%	18.4µM*	1.8%	1.1%
Cn1nccc1NC(=O)Nc1ccccc1	4.5%	-2.0%	.	?	-3.1%	0.9%
Cc1[nH]n(-c2cccc(Cl)c2)c(=O)c1C=NCC(C)C	20.6µM*	2.82µM*	12.6µM*	?	23.9µM*	3.16µM*
CC(/C=C1\SC(=O)N(CCCC(=O)O)C1=O)=C\c1ccccc1	-8.6%	-30.5%[0.369 µM]	-76.4%	?	5.36µM*	-31.8%
CC(=O)Oc1ccc(/C=C2/Oc3ccccc3C2=O)cc1	?	12.8%	.	?	3.79µM*	17.5%
CCC(=O)Nc1ccccc1C(=O)OC(c1ccccc1)c1ccccc1	-0.9%	-3.7%	10.9%[1.84 µM]	19.0%	0.0%	-9.3%
CCc1sc(C(=O)Nc2cccc(C(C)=O)c2)cc1C	16.1%	?	?	?	10.7µM*	27.3%
COc1cc(/C=C2\SC(N3CCc4ccccc4C3)=NC2=O)cc(OC)c1OC	6.6%	0.3%	9.6%	18.4µM*	-6.9%	-1.5%
COc1ccc2c(c1OC)C(=O)N(c1cccc(C(F)(F)F)c1)C2	?	4.47µM*	12.6µM*	?	5.36µM*	?
CCn1c(CC(=O)Nc2cccc(OC)c2)nnc1SCC(=O)Nc1nccs1	-14.2%	-5.5%	-4.3%	2.9%	-3.9%	1.4%
Cc1cc(C)c2c(N)c(C(=O)Nc3ccccc3F)sc2n1	?	2.24µM*	.	?	.	1.78µM*
Cc1nc2ccc(NC(=O)N(C)c3ccccc3)cc2s1	?	?	22.4µM*	?	13.5µM*	?
O=C(Nc1ccc(N2CCOCC2)c(F)c1)c1cccs1	6.51µM*	0.398µM*	.	?	4.26µM*	0.501µM*
Cc1ccc(OCC(=O)N/N=C\c2cccn2C)c([N+](=O)[O-])c1	10.5%	14.9%	.	?	10.7µM*	5.5%
Cc1cc(C(=O)Nc2ccc3c(c2)OCO3)cs1	7.31µM*	1.26µM*	12.6µM*	?	4.78µM*	1.78µM*
O=c1c2ccccc2ncn1-c1ccc([N+](=O)[O-])cc1[N+](=O)[O-]	-10.0%	-6.1%	.	14.6µM*	3.4%	-2.4%
CC(C)Cn1c(-c2ccco2)n[nH]c1=S	-0.5%	16.4%	0.1%	-3.8%	-1.0%	-2.5%
Nc1ccccc1-c1nc2ccccc2[nH]1	10.3µM*	6.31µM*	?	?	12µM*	3.98µM*

High-throughput results (PubChem)
